# According to PubChem BioAssay AID720517 (National Center for Advancing Translational Sciences (NCATS), 2013):
# Inconclusive results are not listed. Activity calls are given as the source filed them. The call rests on the fitted dose curve; in most records, active means well fitted activation curve with a large enough effect; inconclusive means small, poorly fitted or top-dose-only effect; inactive means flat fitted curve, though single readings scatter.
# Assay: qHTS for Inhibitors of Cell Surface uPA Generation: FP59 Counterscreen for Cherry-picked Compounds; further: 0% is about no effect
# Conditions: FP59 anthrax toxin cytotoxicity counterscreen, cells; series mostly up to 115 µM; activity (protection from FP59): at the top concentration
row,Compound,activity (protection from FP59)
1,COc1ccccc1NC(=O)Cn1ncc2c1-c1ccccc1OC2,-1.3% (inactive)
2,C=CCn1c(SCc2ccc(C(=O)NCCO)cc2)nc2ccccc2c1=O,-1.12% (inactive)
3,COc1cccc(NC(=O)CSc2nc3ncc(Br)cc3[nH]2)c1,-1.32% (inactive)
4,COCCN(CCOC)c1nc(-c2ccc(C)cc2)nc2ccccc12,-1.31% (inactive)
5,COCCNS(=O)(=O)c1cc(OC)c(C)cc1C,-1.25% (inactive)
6,O=C(C1CCCCN1S(=O)(=O)c1ccc(F)cc1)N1CCN(c2ccccc2F)CC1 (configuration not stated),-0.0276% (inactive)
7,CC1CC(C)(C)Nc2ccc(N=O)cc21 (configuration not stated),-1.58% (inactive)
8,CC1(C)C([N+](=O)[O-])C(c2ccc(F)cc2)NC(c2ccc(F)cc2)C1[N+](=O)[O-] (configuration not stated),2.83% (inactive)
9,CN(c1ccccc1)S(=O)(=O)c1ccc(C(=O)Nc2nnc(C3CC3)o2)cc1,-0.58% (inactive)
10,Cc1ccccc1C(=O)NCC(=O)Nc1ccc(C)c(S(=O)(=O)N2CCCCCC2)c1,-1.2% (inactive)
11,O=C(CNC(=O)c1ccc(Br)o1)NNC(=O)c1ccccc1,-1.44% (inactive)
12,CCN(CC)c1ccc(C=NCCc2ccc(S(N)(=O)=O)cc2)cc1,-0.849% (inactive)
13,COC(=O)CCSCC(=O)N1N=C(c2ccc(OC)cc2)CC1c1cccc(OC)c1OC (configuration not stated),-1.4% (inactive)
14,COc1ccc(NC(=O)CN2C(=O)CSc3ncccc32)cc1,-1.3% (inactive)
15,Cc1ccc2oc(C(=O)N(Cc3ccc(N(C)C)cc3)C3CCS(=O)(=O)C3)c(C)c2c1 (configuration not stated),3.1% (inactive)
16,COc1cc(CCC(=O)OCC(=O)NCc2ccccc2)cc(OC)c1OC,0.669% (inactive)
17,Cc1ccc(S(=O)(=O)N2CCN(C(=O)c3n[nH]c(=O)c4ccccc34)CC2)cc1,-1.23% (inactive)
18,CCOc1ccccc1CN1CCCC(CNS(=O)(=O)c2ccc(OC)cc2)C1 (configuration not stated),-0.81% (inactive)
19,CCOc1ncccc1C(=O)NCc1ccccc1Cl,-1.27% (inactive)
20,COc1ccccc1NC(=O)COc1ccc(C(=O)NCc2ccccc2)cc1OC,0.667% (inactive)
21,CSc1ccc(CNCCCN(C)C)cc1,-1.44% (inactive)
22,CCOC(=O)CN1C(=O)N[C@@H](c2ccccc2)C(C(C)=O)=C1C,-1.48% (inactive)
